The values below come from PubChem BioAssay AID652235 (Sanford-Burnham Center for Chemical Genomics, 2013).

A word on the inhibition: it is the drop in the measured response relative to a control, in per cent.

The list shows a part of the results. Active and inactive are the calls of the source.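 How the source made its calls: active means inhibition of at least 50% in the primary cell screen; inactive means the rest.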

In the assay the target is Matrix metalloproteinase-14 (Homo sapiens) (UniProt P50281). Description: MT1-MMP activation inhibitors, hit retest, confirmation, single concentration, fluorescence, HT1080 RFP-PRO-GFP cells (AID 652235). Conditions: GFP and RFP fluorescence ratio, overnight, at 20 µM, hits give high values.
Consider `O=P(O)(CP(=O)(c1ccccc1)c1ccccc1)c1ccccc1`, for which the inhibition was -1.14% (inactive).

With `O=c1ccc2c(-c3ccccc3S(=O)(=O)O)c3ccc(O)c(O)c3oc-2c1O`, the inhibition is 48.5% (inactive).

As for `COc1ccc(C)cc1Nc1nc(-c2c(C)[nH]c3ccccc23)cs1`, the inhibition was 4.82% (inactive).

Turning to `O=C(NNc1c2ccccc2nc2ccccc12)c1cc2ccccc2cc1O`, the inhibition was 52.9% (active).

For the compound `Nc1ccc(Nc2ccccc2)cc1`, the inhibition is 12.6% (inactive).

As to `Cc1cc2ccccc2n1CCNC(=O)COc1ccc2ccccc2c1`, the inhibition is 6.16% (inactive).

For `O=C(c1cccc(Cl)c1)N1CCN(Cc2ccccc2)CC1`, the inhibition is -1.11% (inactive).

Regarding `CN=C1C=C/C(=N/N=c2\ccn(O)cc2C)C=C1C`, the inhibition was 43.7% (inactive).

In the case of `O=C1CCCC(O)=C1N=Nc1ccc(S(=O)(=O)N2CCOCC2)cc1`, the inhibition is 4.19% (inactive).
